Only some compounds are listed: those with a hit (about 5.3% of all), similar ones and a draw of the others.
JMJD2A Tudor: qHTS Assay for Inhibitors of JMJD2A-Tudor Domain. 4.4% of 390,000 active. AID 504339, 2011. Potency, µM (titrated, usually from 114 µM), without a hit: top-dose activity change, negative = inhibition, most hits filed as inhibitors. AlphaScreen JMJD2A-Tudor / H3K4me3 peptide binding. Lysine-specific demethylase 4A (Homo sapiens), O75164; note: potency is the fitted concentration of half-maximal effect; % is set by controls: 0 for no effect and ±100 for the full control effect; nearly all actives have a fitted effect of over 50% in size
BAZ2B block: qHTS Assay for Inhibitors of BAZ2B; AlphaScreen BAZ2B-H3K14Ac peptide displacement; Potency, µM (top dose mostly 114 µM), for the others: at the highest dose activity change, negative = inhibition, usual class: inhibitors; 4.4% of 360,000 active; AID 504333, 2011; note: potency is the fitted concentration of half-maximal effect; % is set by controls: 0 for no effect and ±100 for the full control effect; nearly all actives have a fitted effect of over 60% in size
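BAZ2B 50 nM plus b-H3(5-23)K14Ac 50 nM, PBS pH 7.4/0.01% Tween-20, 30 min RT; compound added (max 110 uM), 30 min RT; streptavidin donor/Ni-chelate acceptor beads 10 ug/mL final, 20 min dark; AlphaScreen read.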
TDP1 inh: qHTS Assay for Inhibitors of Tyrosyl-DNA Phosphodiesterase (TDP1); Tyrosyl-DNA phosphodiesterase 1 (Homo sapiens), Q9NUW8; recombinant TDP1, AlphaScreen DNA substrate cleavage; Potency, µM (doses to about 130 µM), for inactives: top-dose activity change, negative = inhibition, most hits filed as inhibitors; 0.28% of 350,000 active; AID 485290, 2010; note: potency is the fitted concentration of half-maximal effect; % is set by controls: 0 for no effect and ±100 for the full control effect; nearly all actives have a fitted effect of over 40% in size
Target sequence (Q9NUW8 whole entry, looked up): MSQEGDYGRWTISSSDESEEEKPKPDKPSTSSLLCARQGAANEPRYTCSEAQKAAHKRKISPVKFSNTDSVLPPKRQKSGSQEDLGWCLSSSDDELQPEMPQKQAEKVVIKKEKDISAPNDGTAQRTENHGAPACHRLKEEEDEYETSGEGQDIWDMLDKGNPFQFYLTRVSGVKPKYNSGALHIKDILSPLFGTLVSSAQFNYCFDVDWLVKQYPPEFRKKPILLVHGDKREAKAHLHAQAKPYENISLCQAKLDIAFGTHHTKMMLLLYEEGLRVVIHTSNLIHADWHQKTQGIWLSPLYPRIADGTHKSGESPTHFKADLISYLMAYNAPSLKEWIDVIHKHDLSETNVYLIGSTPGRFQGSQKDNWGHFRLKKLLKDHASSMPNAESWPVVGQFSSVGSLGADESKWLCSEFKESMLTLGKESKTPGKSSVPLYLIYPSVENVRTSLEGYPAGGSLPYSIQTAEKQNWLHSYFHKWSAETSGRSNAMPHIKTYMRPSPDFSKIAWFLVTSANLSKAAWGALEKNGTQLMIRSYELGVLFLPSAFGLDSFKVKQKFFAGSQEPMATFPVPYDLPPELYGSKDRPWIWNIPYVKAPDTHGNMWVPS
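E. coli-derived human Tdp1, 1 nM final. Cpd preinc 15 min RT; substrate 15 nM final, 5 min RT; AS bead mix 10 ug/ml final, 10 min RT. Signal loss = tyrosine-FITC cleavage. No-enzyme wells = max signal.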
CtBP-E1A inh: qHTS Assay for Inhibitors of the CtBP/E1A Interaction | CtBP / adenovirus E1A interaction (AlphaScreen) | 0.49% of 340,000 active | AlphaScreen GST-E1A/His-CtBP binding, 1536-well; hits give low values | activity change, % (test concentration not listed); in the data active = activity change below about -65%; inconclusive = mostly about -30% to -63%; note: % is set by controls: 0 for no effect and ±100 for the full control effect
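Homogeneous bead-based format: GST-tagged E1A captured on glutathione donor beads, His-tagged CtBP on nickel acceptor beads; compounds precede bead addition by 2 h at 37 °C.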
Six1-Eya2 blk: qHTS Assay for Inhibitors of the Six1/Eya2 Interaction; Homeobox protein SIX1 (Homo sapiens) + Protein phosphatase EYA2 (Homo sapiens), …; AlphaScreen GST-Six1/His-Eya2 binding, biochemical; hits give low values; activity change, % (no concentration beside the values); 0.56% of 360,000 active; AID 651725, 2012; in the data active = activity change below about -65%; inconclusive = mostly about -30% to -63%; note: % is set by controls: 0 for no effect and ±100 for the full control effect
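GST-Six1 + His-Eya2 (5X stock: 250/500 nM); Tris pH 8.0, 300 mM NaCl, 0.05% BSA, 0.02% Tween 20; GSH donor/Ni acceptor beads; 1 h 37 °C dark; AlphaScreen readout.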
HP1b binding inh: HTS for Inhibitors of HP1-beta Chromodomain Interactions with Methylated Histone Tails; Chromobox protein homolog 1 (Homo sapiens), P83916; AlphaScreen HP1-beta / biotin-H3K9me3 peptide binding; Potency, µM (top dose mostly 114 µM), without a hit: top-dose activity change, negative = inhibition, actives largely listed as inhibitors; 0.56% of 390,000 active; AID 540317, 2011; note: potency is the fitted concentration of half-maximal effect; nearly all actives have a fitted effect of over 70% in size
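Compound inhibition of the preformed complex between 50 nM HP1-beta and 50 nM biotinylated H3K9me3 peptide was read by AlphaScreen. Buffer was PBS pH 7.4 with 0.01% Tween-20. Incubations ran 30 min at room temperature, with 10 ug/mL donor/acceptor beads.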
Active calls of the source: *; ? = inconclusive; . = no result shown; [ ] = another dose, or the depositor's remark. Unless noted, calls come from the whole dose curve; as a rule, active = well fitted inhibition curve with a large enough effect; inconclusive = small, poorly fitted or top-dose-only effect; inactive = no such curve, though single readings can be large or run the other way.

SMILES | JMJD2A Tudor | BAZ2B block | TDP1 inh | CtBP-E1A inh | Six1-Eya2 blk | HP1b binding inh
O=C(NCCCn1ccnc1)/C(=C\c1ccco1)NC(=O)c1ccco1 | -6% | 89µM* | 0% | -8 | 25 | 36%
Cc1ccc(Sc2ncccc2[N+](=O)[O-])cc1 | 45µM* | ? | . | -22 | -22 | ?
Cc1cc(/C([O-])=C(/C(=S)Nc2ccc(F)cc2)[n+]2ccccc2)c(C)n1-c1ccc(F)cc1 | 50µM* | 45µM* | 7% | -14 | -13 | .
CCCc1nc(SCc2cc(=O)c3ccc(C)c(C)c3[nH]2)n[nH]1 | -14% | 16% | 8% | . | . | 16%[57 µM]
Cc1cc2cc(C(c3nnnn3Cc3ccco3)N3CCc4ccccc4C3)c(=O)[nH]c2cc1C (stereo not drawn) | -35% | 45µM* | 5% | 15 | -5 | 12%
Cc1cc(C)c(Cn2c(=O)n(-c3ccccc3Cl)c(=O)c3c(C)c(C(=O)N(C)C)sc32)c(C)c1 | -15% | -3% | 0% | . | . | 19%
O=C(NN=C(c1ccccc1)c1ccccn1)c1ccccc1 | ? | . | 3% | 6 | -68* | 11%
CCCCc1ccc(Nc2nc(CCC)cc(=O)[nH]2)cc1 | -18% | 11% | 6% | -6 | -10 | 16%
CCCn1c(-c2ccncc2)n[nH]c1=S | 7.9µM* | 5% | . | -6 | -7 | 6%
COc1cccc(CC2(CO)CCCN(Cc3ccc(OC)c(C)c3OC)C2)c1 (stereo not drawn) | -29% | 0% | . | -19 | -16 | -3%
CCn1cc2nc(SCc3ccc(F)cc3)n(Cc3ccc(Cl)cc3)c(=O)c2n1 | 5% | 2% | 3% | . | . | 19%
CC(C)CCNC(=O)C1CCN(c2nc3ccccc3o2)CC1 | -12% | -26% | 0% | 7 | 4 | 30%
CSc1cccc(NC(=O)CN2C(=O)COc3ccc(Cl)cc32)c1 | -1% | 3% | -2% | . | . | 28%
COc1cccc(CCNC(=O)c2ccc(Cn3c(SCc4ccccc4)nc4cccnc43)cc2)c1 | -13% | -10% | 2% | . | . | 35%
O=C(CNC(=O)C1CCCC1)OC(C(=O)Nc1cc(C(F)(F)F)ccc1Cl)c1ccccc1 (stereo not drawn) | -11% | . | 1% | . | . | .
O=C(OCc1csc(-c2ccccc2)n1)c1ccccc1O | 136% | . | -5% | -1 | 9 | 128%
COc1ccc(NC(=O)Cn2nnnc2-c2ccccc2F)c(C)c1 | -7% | -8% | -5% | . | . | 26%
O=C(CC1(O)C(=O)N(CCc2ccccc2)c2ccc(Br)cc21)c1ccccc1O (stereo not drawn) | ? | ? | . | . | . | -6%
CN(/N=C/c1cc([N+](=O)[O-])ccc1O)c1ccccc1 | -11% | -7% | 3% | -2 | -9 | 32%
Cc1ccccc1Cn1cc(CCC(=O)NC(C)c2ccccc2)c2ccccc21 (stereo not drawn) | -17% | -1% | 10% | . | . | 45%
O=C1C(=C(I)I)c2ccccc2-c2ccccc21 | 25µM* | . | . | -13 | -11 | 56µM*
Cc1nn(-c2ccccc2)c2[nH]c(=O)c(CNc3ccc(N4CCOCC4)cc3)cc12 | ? | 45µM* | 10% | -69* | -70* | ?
CCN(CC)S(=O)(=O)c1ccc(C(=O)Nc2nnc(-c3ccco3)o2)cc1 | -21% | . | 7% | . | 5 | 17%
Clc1ccccc1Nc1nc(-c2cccnc2)cs1 | -25% | 56µM* | -1% | -3 | 1 | -16%
O=C(Oc1csc(=S)n1C(=O)c1ccccc1)c1ccccc1 | 35µM* | ? | 0% | 8 | -11 | 50µM*
SMILES | JMJD2A Tudor | BAZ2B block | TDP1 inh | CtBP-E1A inh | Six1-Eya2 blk | HP1b binding inh
O=S(=O)(Nc1ccc(-c2ccc(N3CCCC3)nn2)cc1)c1ccccc1Cl | -19% | 0% | 4% | . | . | -1%[57 µM]
Cc1cc(C)n(CC(=O)N/N=C/c2cc([N+](=O)[O-])ccc2O)n1 | ? | 40µM* | 1% | -91* | -88* | 32%
COc1ccc(/C=N/NC(=O)c2nnn(-c3nonc3N)c2-c2cccs2)cc1OC | -23% | 56µM* | -2% | -12 | -4 | 28%
O=C(CN1CCCC1)Nc1cc(F)ccc1F | -13% | 1% | 3% | -3 | 7 | 30%
CCOc1cc(CNCc2ccccn2)ccc1OCC(=O)NC1CCCCC1 | 56µM* | 79µM* | 4% | -29 | ? | 1%
COCCCNC(=O)c1c(N)n(/N=C/c2cccs2)c2nc3ccccc3nc12 | -21% | -33% | 0% | 2 | 5 | 37%
c1nc(SSc2ncnc3nc[nH]c23)c2[nH]cnc2n1 | 0.79µM* | . | . | 8 | -12 | ?
Nn1c(SC/C=C/c2ccccc2)nnc1-c1ccccn1 | 20µM* | 11µM* | 5% | -78* | -75* | 31%
CNc1ncnc2c1ncn2[C@@H]1O[C@H](COP(=O)(O)O)[C@@H](O)[C@H]1O | . | . | 6% | . | . | .
N#CCCCS(=O)(=O)c1ccccc1 | . | . | 4% | . | . | .
Cc1ccccc1C(=O)/C(C#N)=N/Nc1c(C)n(C)n(-c2ccccc2)c1=O | 50µM* | 50µM* | 11% | -70* | -68* | 19%
Fc1ccc(-c2n[nH]c(=S)n2Cc2ccccc2)cc1 | 18µM* | -1% | . | -4 | -18 | 6%
Cc1cc(C)cc(NCc2cc(=O)oc3cc(C)c(O)cc23)c1 | -7% | 0% | . | -1 | 1 | 29%
Cc1cccc(/C=N/n2c(-c3ccncc3)n[nH]c2=S)c1 | 2.8µM* | -8% | 8% | 1 | -1 | -37%
CCOC(=O)CCC(NC(=O)c1cncc(O)c1)C(=O)OCC (stereo not drawn) | 45µM* | ? | 2% | 4 | 9 | 9%
C=CCN(C(C(=O)OC)C(C)C)S(=O)(=O)CCl (stereo not drawn) | 2% | . | 3% | . | . | 41%
CNC(=S)NCCCCc1cnc[nH]1 | . | . | -6% | . | . | .
S=c1[nH]c2cc(Cl)ccc2s1 | ? | -1%[57.1 µM] | 3% | 5 | 5 | -9%
CCOC(=O)c1[nH]c2cc(OC)c(OC)cc2c1NC(=O)C(C)N1CCN(Cc2ccccc2)CC1 (stereo not drawn) | -26% | ? | 0% | -65* | ? | -15%
O=[N+]([O-])c1ccccc1CN1CCN(Cc2ccccn2)CC1 | 0.79µM* | 50µM* | -3% | 1 | 1 | -10%
CC(=O)Nc1cccc(NC(=O)CN2C(=O)CCSc3ccccc32)c1 | -17% | -3% | -2% | . | . | 30%

Assay outcomes as filed in PubChem BioAssay.
